Data on 40 compounds can be found in PubChem BioAssay (NCI).

Several values for one entry are separate records, joined by “and”; a condition that tells them apart may be missing. Equal entries are not always repeated. The panel holds about 83,000 compounds, 20% with a hit somewhere; the sample as a whole holds those more often.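 The test compound was applied at a single concentration to cells in 96-well plates for 48 hours, and percent growth was recorded.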 Activity calls are given as the source filed them. The calls were made as follows: active = growth percent below 10; inactive = the rest.

The subject of the assay is MDA-MB-468 breast. As to the kind of experiment: NCI-60 one-dose screen, 48 h (100 = growth as untreated, 0 = no growth, -100 = all killed). Particulars: 10 µM unless noted.
Take `Nc1nc([Se])c2ncn(C3OC(CO)C(O)C3O)c2n1` (stereo not given): the growth is 83.6% (inactive). `COc1ccc(C(=O)c2sc3nc4c(cc3c2N)N2CCC4CC2)cc1OC`: the growth is 72.2% (inactive).

Regarding `CCCCCCCCCCCCCCCCCC1OC[C@H](COC(=O)O[C@@H](C(=O)O[C@H]2C[C@@]3(O)[C@@H](OC(=O)c4ccccc4)[C@@H]4[C@]5(OC(C)=O)CO[C@@H]5C[C@H](O)[C@@]4(C)C(=O)[C@H](OC(C)=O)C(=C2C)C3(C)C)[C@@H](NC(=O)c2ccccc2)c2ccccc2)O1` (stereo not given in full), the growth was 0.893% (active). As to `Clc1ccc(N2COOC3(OOC2)C2CC4CC(C2)CC3C4)cc1`, the growth was 65.3% (inactive).

For `CC[CH2][Sn]([Cl])([Cl])[CH2]CC`, the growth is 22.4% (inactive). Consider `Clc1cccc(N2COOC3(OOC2)C2CC4CC(C2)CC3C4)c1`, for which the growth was 77.7% (inactive). Take `ClCCN(CCCl)c1nc(Cl)c(C2CC(c3ccccc3)=NN2c2ccccc2)s1` (stereo not given): the growth was 75.4% (inactive).

Take `CC[C@H](C)[C@H](NC(=O)c1cccn1C)C(=O)N(C)[C@H](C[C@@H](OC(C)=O)c1nc(C(=O)N[C@@H](Cc2ccccc2)C[C@H](C)C(=O)OC)cs1)C(C)C`: the growth was 25.9% (inactive). Regarding `O=C(Nc1ccc(Cl)cc1)Nc1nccs1`, the growth is 16.4% (inactive). Consider `C[n+]1c(/C=C/c2ccc(N(CCCl)CCCl)cc2)sc2ccccc21`, for which the growth was -0.963% (active). For `NS(=O)(=O)c1nc[nH]c1[N+](=O)[O-]` the value was 103% (inactive). For `N#Cc1ncc(/N=C/c2ccc(N(CCCl)CCCl)cc2)s1` the value was -2.43% (active). `Cn1cc(-c2csc(-c3cn(CCCCN4CCCCC4)c4ccc(F)cc34)n2)c2cccnc21`: the growth is 93.3% (inactive). For `CC(C)[C@@H]1NC(=O)[C@]2(C)CSC(=N2)c2csc(n2)CNC(=O)C[C@@H](/C=C/CCS)OC1=O` the value was 30% (inactive); for `O=c1[nH]c2ccc([N+](=O)[O-])cc2c(=O)o1`, 108% (inactive). Turning to `O=C(O)CNCP(=O)(O)O`, the growth was 102% (inactive).

For `[Cl][Hg][c]1ccc2ccccc2c1`, the growth was -83.2% (active). For `C[C@]12C[C@H](c3ccoc3)OC(=O)[C@H]1CC[C@@]1(C)[C@@H]2[C@H]2C=C[C@]1(O)C(=O)O2` the value was 105% (inactive). With `COc1cc2c(O[C@@H]3OC[C@H](O)[C@H](O)[C@H]3O)c3c(c(-c4ccc5c(c4)OCO5)c2cc1OC)C(=O)OC3`, the growth was 59.3% (inactive). Regarding `O=C1CC2(CC3(Cl)C(Cl)=C(Cl)C2(Cl)C3(Cl)Cl)C(=O)O1` (stereo not given), the growth is 105% (inactive). Consider `CSc1ccccc1NP1(=O)OCC(C)([N+](=O)[O-])CO1` (stereo not given), for which the growth is 105% (inactive). As for `CC(CC(C#N)(c1ccccc1)c1ccccc1)N1CCOCC1` (stereo not given), the growth is 107% (inactive). Regarding `O=C1N[C@@H]2[C@@H](O)[C@@H](O)[C@H](O)C[C@H]2c2cc3c(c(O)c21)OCO3`, the growth was -45.8% (active). Regarding `CC(C)[C@]12O[C@H]1[C@@H]1O[C@]13[C@]1(O[C@H]1C[C@H]1C4=C(CC[C@@]13C)C(=O)OC4)[C@@H]2OC(=O)OC(C)(C)C`, the growth was -48.4% (active). `CCOC(=O)[C@@H](C)C[C@H](Cc1ccccc1)NC(=O)c1csc([C@@H](C[C@H](C(C)C)N(C)C(=O)CNC(=O)[C@H]2CCCCN2C)OC(C)=O)n1`: the growth was 28% (inactive). For `CN(C)C(=O)Oc1ccc(Br)cc1` the value was 98.6% (inactive); for `Cc1ccc(NC2=N[C@]34CC(=O)CC[C@]3(C)[C@H]3CC[C@]5(C)C(=O)CC[C@H]5[C@@H]3C[C@@H]4S2)c(C)c1`, 17% (inactive). For `CC[C@H](C)[C@H](NC(=O)CN(C)C)C(=O)N(C)[C@H](C[C@@H](OC(C)=O)c1nc(C(=O)NC23C4C5C2C2C3C4C52C(=O)OC)cs1)C(C)C` (stereo not given in full) the value was -18.6% (active). With `O=S(=O)(F)c1ccc(Cl)cc1`, the growth is 121% (inactive). On to `COc1cc([C@@H]2c3cc4c(cc3[C@H](OC(C)=O)[C@H]3COC(=O)[C@@H]23)OCO4)cc(OC)c1OC`, for which the growth is -40.2% (active).

With `CC(C)=CCc1c2c(c(O)c3c1O[C@]14C(=C[C@@H]5C[C@H]1C(C)(C)O[C@@]4(C/C=C(/C)C(=O)O)C5=O)C3=O)C=CC(C)(C)O2`, the growth was -80.8% (active). Turning to `COP(=S)(N1CC1)N1CC1`, the growth is 110% (inactive). With `O=C(O)C(O)c1ccc(Cl)cc1` (stereo not given), the growth is 84.9% (inactive) and 112% (inactive).

In the case of `C=CC[PH+](c1ccccc1)c1ccccc1.C=CC[PH+](c1ccccc1)c1ccccc1.[Pt+2].[S-]c1ncccn1.[S-]c1ncccn1`, the growth is -5.58% (active).

`CC(C)(NC(=O)O[C@@H]1CN2CCC1CC2)c1csc(-c2ccc(F)cc2)n1`: the growth was 85.2% (inactive). For `O=NN1CCCCC1`, the growth is 106% (inactive).

With `Nc1cccnc1`, the growth is 130% (inactive). Turning to `C[C@]12CCc3sc(-c4ccc(Cl)cc4)nc3C1=CC[C@@H]1[C@@H]2CC[C@]2(C)C(=O)CC[C@@H]12`, the growth was 55.5% (inactive). As for `CC(C)(C)C(=O)OCOP(=O)(OCOC(=O)C(C)(C)C)C1CCCN(O)C1=O` (stereo not given), the growth is -8.03% (active). With `CCCCCCCCCCCCCCCCCCn1cc[n+](C)c1`, the growth was -42.3% (active) and -20.4% (active).
